Measurements from the supplement of paper PMC3334620.
Whole data set: some 33,000 sequences, median “E-score (-0.5 to 0.5)” near -0.032, cut for the highest 2% near 0.36. The full list was thinned out, with the highest values kept by preference.

Target: T1, Sko1 (UniProt Q02100)
T1 sequence: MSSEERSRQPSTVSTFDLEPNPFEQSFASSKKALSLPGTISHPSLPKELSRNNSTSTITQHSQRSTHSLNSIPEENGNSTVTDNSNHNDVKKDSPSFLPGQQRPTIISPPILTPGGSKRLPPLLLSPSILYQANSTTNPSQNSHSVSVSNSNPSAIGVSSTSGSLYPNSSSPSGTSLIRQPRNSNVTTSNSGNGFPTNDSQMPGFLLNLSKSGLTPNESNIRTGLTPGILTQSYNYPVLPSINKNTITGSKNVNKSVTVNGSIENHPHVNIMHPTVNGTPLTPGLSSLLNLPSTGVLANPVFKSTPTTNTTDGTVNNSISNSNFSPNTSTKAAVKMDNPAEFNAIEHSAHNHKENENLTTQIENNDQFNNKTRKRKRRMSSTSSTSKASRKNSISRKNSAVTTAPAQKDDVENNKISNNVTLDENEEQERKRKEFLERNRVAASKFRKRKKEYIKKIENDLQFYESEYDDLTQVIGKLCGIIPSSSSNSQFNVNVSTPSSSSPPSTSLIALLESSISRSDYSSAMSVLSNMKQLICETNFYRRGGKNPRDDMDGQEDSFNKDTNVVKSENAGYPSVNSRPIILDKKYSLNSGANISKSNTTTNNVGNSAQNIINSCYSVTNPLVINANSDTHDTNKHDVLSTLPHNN
Assay: PBM E-score (8-mer binding enrichment) (E-score (-0.5 to 0.5)); higher = stronger / more preferred TF binding
Details: protein concentration: 200 nM; construct: GST-full length
Procedure, shortened: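 The E-score, a modified Wilcoxon-Mann-Whitney statistic, was computed by the Universal PBM Analysis Suite for every ungapped eight-base word pooled with its reverse complement. Scans behind it were normalised with masliner after bound GST-tagged yeast transcription factors were detected with fluorescent anti-GST. The proteins, at about 100-200 nM, had been applied to universal all-10-mer Agilent arrays made double-stranded by primer extension.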

Row | Sequence | PBM E-score
1 | AGGCAATG | 0.00123
2 | AAATACGC | 0.315
3 | ATCGTCTC | -0.0603
4 | CGCACGTC | 0.333
5 | CGCTGAGA | -0.0923
6 | AGGAGATC | -0.214
7 | AGCGCGAA | 0.13
8 | CAGCACCG | -0.198
9 | GCTCGTGA | -0.116
10 | ACGTGGCA | 0.297
11 | CTTCCTTC | -0.284
12 | GTACATAA | 0.306
13 | CGATCCGC | -0.0715
14 | AGAGCAGC | -0.173
15 | ACGTTGTG | 0.311
16 | CCTAATCC | -0.11
17 | CTCACGTA | 0.356
18 | CGGCATAC | -0.00615
19 | GACGTCGC | 0.334
20 | CGCACTGA | 0.0222
21 | AACGTAGC | 0.349
22 | AAAGGTAT | 0.0611
23 | CTACGCGA | 0.167
24 | GGTCTCCA | -0.19
25 | AAGTCCAA | 0.0276

Row | Sequence | PBM E-score
26 | GGCACGCA | -0.00979
27 | GGCGAAAA | 0.0196
28 | CGGACTGC | -0.0639
29 | ACGTACGC | 0.453
30 | AAACCGAG | -0.175
31 | AATGATGG | 0.189
32 | CAAACGTA | 0.416
33 | AAACGTCA | 0.47
34 | ATACGACA | 0.363
35 | ACACTACG | 0.368
36 | AGCGTCAC | 0.252
37 | AGCCCAGG | -0.331
38 | GGTGACGA | 0.422
39 | GGTCCCAC | -0.0859
40 | ACCTGAGC | 0.0188
41 | ATCATGAC | 0.407
42 | CAACGTAC | 0.326
43 | ATTGGAGA | 0.0978
44 | AAATACGT | 0.463
45 | ATTACGCC | 0.338
46 | AGGACATC | -0.0352
47 | GTATGTCA | 0.398
48 | CTGTATGA | -0.0143
49 | GGGCTAAA | -0.182
50 | AGACGTCA | 0.484

Row | Sequence | PBM E-score
51 | ATCACTCA | 0.0754
52 | CCATCATC | 0.0168
53 | AAAGAACT | -0.0725
54 | GCGTAGTA | 0.279
55 | GGAAAACC | -0.128
56 | ACCCCATG | -0.0741
57 | GTCGGAAC | -0.0708
58 | CGTCATAA | 0.487
59 | CAAGAAGA | -0.0303
60 | ACGACGGA | 0.0966
61 | ATTTCGTC | 0.343
62 | ATGTAATC | 0.313
63 | GGGCGTAA | -0.0261
64 | ACCACAAA | 0.0563
65 | AGTAATAG | 0.264
66 | GACGAATA | 0.297
67 | GCGTACAA | 0.146
68 | CCGTGTGA | -0.0471
69 | CGTACATA | 0.378
70 | GCCAGTGA | -0.0654
71 | ACAAACCA | -0.0895
72 | AATACGAA | 0.324
73 | TACGTGGA | 0.424
74 | ACAAGTTG | -0.041
75 | CGACGTGA | 0.344

Row | Sequence | PBM E-score
76 | CAGGCCGA | -0.182
77 | AGCGTATC | -0.0128
78 | AGTCAGAA | -0.0299
79 | AAACGTGA | 0.308
80 | TTCGTCAA | 0.297
81 | ACGTACGT | 0.473
82 | CCCGTAAA | -0.102
83 | AACACGAG | 0.033
84 | GGATGAAA | 0.033
85 | CCTACGGA | -0.182
86 | CTAACTTC | 0.0478
87 | CCGCTGTC | -0.153
88 | ACGTGTTA | 0.434
89 | ACCAATGG | -0.28
90 | GACGCGTA | 0.388
91 | ATATGTCA | 0.339
92 | ATGTCGTA | 0.424
93 | CTCGGCGA | -0.0899
94 | AATATGAT | 0.254
95 | ACCTGTGA | 0.115
96 | CGTTGCAC | 0.11
97 | CCGACCAC | -0.182
98 | ACTTCTAA | -0.0244
99 | AGACAGTA | 0.0897
100 | GTCTCCTA | 0.0919

Row | Sequence | PBM E-score
101 | CGTACGTA | 0.474
102 | ATTTAGTA | 0.25
103 | ACATGACA | 0.217
104 | CCTACAGG | -0.365
105 | AACTTAGC | 0.0908
106 | GACGTCAA | 0.47
107 | GGCTACAA | -0.0783
108 | TAGTTACA | 0.0798
109 | AGGCAAGC | -0.126
110 | TAGCGCGA | -0.0664
111 | ACCATACT | -0.0266
112 | AAATGATA | 0.266
113 | GGCCGTCA | -0.184
114 | AAGTCGTG | 0.00032
115 | GCTCGTCA | 0.351
116 | AGACGTAA | 0.447
117 | GTTACGCA | 0.417
118 | TAACGCAA | 0.312
119 | CTTGCTTC | 0.0228
120 | TCCTTGCA | -0.292
121 | ATCTAGAG | -0.0987
122 | ACGTCGCG | 0.356
123 | GGTCGTAA | 0.249
124 | AATTTAGC | 0.187
